Measurements published in ChEMBL document CHEMBL3988442, “University of Dundee, Small-Polar-MMV Screening Library” (2021).

Columns and labels:
[1] = biological target: T1, Aspartate--tRNA(Asp/Asn) ligase (Mycobacterium tuberculosis (strain ATCC 25618 / H37Rv)) (UniProt P9WFW3); assay: Assay for Asp RNA synthetase-1 from Mycobacterium tuberculosis; assay type: functional; set-up: scale not given: direction of the effect not stated beside the values; details: 30 µM; note: in the data most compounds retested in dose-response had high values
T1 sequence (whole entry): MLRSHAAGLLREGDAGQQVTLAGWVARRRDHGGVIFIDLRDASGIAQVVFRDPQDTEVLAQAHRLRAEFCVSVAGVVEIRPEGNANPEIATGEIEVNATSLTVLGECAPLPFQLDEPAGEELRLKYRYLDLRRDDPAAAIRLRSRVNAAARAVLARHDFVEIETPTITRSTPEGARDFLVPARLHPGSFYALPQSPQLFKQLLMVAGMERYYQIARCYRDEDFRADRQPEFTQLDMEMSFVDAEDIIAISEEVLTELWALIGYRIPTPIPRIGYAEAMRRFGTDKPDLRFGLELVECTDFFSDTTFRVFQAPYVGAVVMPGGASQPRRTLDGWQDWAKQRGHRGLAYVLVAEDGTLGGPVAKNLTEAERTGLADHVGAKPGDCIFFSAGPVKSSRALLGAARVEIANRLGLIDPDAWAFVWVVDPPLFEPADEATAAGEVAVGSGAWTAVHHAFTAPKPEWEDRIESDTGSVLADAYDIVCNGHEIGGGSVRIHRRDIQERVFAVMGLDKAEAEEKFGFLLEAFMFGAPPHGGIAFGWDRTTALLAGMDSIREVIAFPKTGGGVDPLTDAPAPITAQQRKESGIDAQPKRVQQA

[2] = biological target: Shiga toxin 2 (Escherichia coli O157:H7) (UniProt P09385+P09386); assay: E. coli 0.157:H7 Shiga Toxin SOP - stx2 screening assay; assay type: functional; set-up: scale not given: direction of the effect not stated beside the values; details: 30 µM

SMILES | Percent Effect [1] | Percent Effect [2]
CC(C)N1CCOCC2(CN(Cc3nccs3)CCO2)C1 (configuration not stated) | 2.14% | -11.3%
CCCS(=O)(=O)N1CCC2(CN(c3cnn(C)c3)C(=O)CN2C)C1 (configuration not stated) | -0.662% | -13.9%
Cc1nnc(CN2CCCC(c3cc(C(N)=O)[nH]n3)C2)o1 (configuration not stated) | -2.96% | 4.59%
O=C(c1ccccn1)N1CCN(c2ccc(-c3cccnc3)nn2)CC1 | -6.42% | -48.3%
CCN(Cc1nc(C(C)C)no1)Cc1cccs1 | 0.386% | -23.8%
COC[C@@H]1CC[C@H]2[C@H](CCN2C(=O)c2ccncc2F)O1 | 3.94% | 7.83%
Cn1cnc(S(=O)(=O)N2CCN(Cc3ccco3)CC2)c1Cl | -2.54% | 13.8%
COc1ccc(Cl)cc1NCC(=O)NCCc1ccccn1 | -0.954% | 25.8%
Cc1ccc(N(C)C2CCN(C(=O)c3ccsc3)CC2)nn1 | 0.243% | 1.6%
COCCN1CC[C@@H](O)[C@@H]1Cc1ccccc1 | 1.19% | -38.2%
CN(C)C(C)(C)CNC(=O)C(C)(C)c1ccccc1F | -0.279% | 13.2%
